{
  "source": "PubChem BioAssay (NCATS)",
  "note": "Inconclusive results are not listed. Values without a mark were called inactive. Calls of active or inactive are those of the source. The call rests on the fitted dose curve; in most records, active means well fitted curve in the direction sought with a large enough effect; inconclusive means small, poorly fitted or top-dose-only effect, or another doubt; inactive means no such curve, though single readings can be large; an effect the other way counts as inactive or inconclusive. Potency means the concentration at half of the fitted maximal effect.",
  "data": [
    {"experiment": "qHTS of pediatric cancer cell lines to identify multiple opportunities for drug repurposing: Confirmatory screen for A673 cells (AID 1347110); further: nearly all actives have a fitted effect of over 65% in size;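 on activity change, negative = cytotoxicity: plate controls were DMSO neutral control for no effect and bortezomib positive control for full effect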", "conditions": "A673 Ewing sarcoma cell viability; series mostly up to 45.9 µM; activity change, negative = cytotoxicity: at the top concentration", "method_in_brief": "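A673 cells at 500-1,000 cells/well were dosed 5 h after plating, in dilution series up to 46 uM final; primary runs used 8 or 11 points and confirmatory runs used 11 points. Viability was read by CellTiter-Glo luminescence after 48 h, against DMSO and 2.3 uM bortezomib controls.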", "units": {"activity change, negative = cytotoxicity": "%"}, "values": [
      {"smiles": "COc1ccc(-c2ccc3cc(C(=O)O)ccc3c2)cc1C12CC3CC(CC(C3)C1)C2", "Potency": "5850 nM (active)"},
      {"smiles": "CC(C)NCC(O)c1ccc(NS(C)(=O)=O)cc1", "note": "(stereo not given)", "outcome": "inactive"},
      {"smiles": "COC(=O)Nc1nc2ccc(Sc3ccccc3)cc2[nH]1", "Potency": "1170 nM (active)"},
      {"smiles": "CCCCOc1ccc(CC(=O)NO)cc1", "activity change, negative = cytotoxicity": -2.06},
      {"smiles": "CC(C)(C)C(=O)OCOP(=O)(COCCn1cnc2c(N)ncnc21)OCOC(=O)C(C)(C)C", "Potency": "4650 nM (active)"},
      {"smiles": "O=S(=O)(O)CCS", "activity change, negative = cytotoxicity": -19.1},
      {"smiles": "CC(C)(C#N)c1cc(Cn2cncn2)cc(C(C)(C)C#N)c1", "activity change, negative = cytotoxicity": 5.55},
      {"smiles": "COc1cc([C@@H]2c3cc4c(cc3[C@H](O)[C@H]3COC(=O)[C@H]23)OCO4)cc(OC)c1OC", "Potency": "104 nM (active)"},
      {"smiles": "Nc1nc(F)nc2c1ncn2[C@@H]1O[C@H](CO)[C@@H](O)[C@@H]1O", "Potency": "1850 nM (active)"},
      {"smiles": "Nc1nc(N)nc(-c2cc(Cl)ccc2Cl)n1", "Potency": "26900 nM (active)"},
      {"smiles": "NC(=O)c1cccnc1", "Potency": "13100 nM (active)"},
      {"smiles": "COC(=O)Nc1nc2ccc(S(=O)c3ccccc3)cc2[nH]1", "note": "(stereo not given)", "Potency": "1170 nM (active)"},
      {"smiles": "CCOC(=O)[C@H](CCc1ccccc1)N[C@H]1CS[C@H](c2cccs2)CN(CC(=O)O)C1=O", "Potency": "10400 nM (active)"},
      {"smiles": "CC(C)C[C@H](NC(=O)[C@H](CCc1ccccc1)NC(=O)CN1CCOCC1)C(=O)N[C@@H](Cc1ccccc1)C(=O)N[C@@H](CC(C)C)C(=O)[C@@]1(C)CO1", "Potency": "52.2 nM (active)"},
      {"smiles": "COc1nc(N)nc2c1ncn2[C@@H]1O[C@H](CO)[C@@H](O)[C@@H]1O", "Potency": "1850 nM (active)"},
      {"smiles": "C[C@@H]1C[C@H]2[C@@H]3CCC4=CC(=O)C=C[C@]4(C)[C@@]3(Cl)[C@@H](O)C[C@]2(C)[C@@]1(OC(=O)c1ccco1)C(=O)CCl", "Potency": "2610 nM (active)"},
      {"smiles": "O=NN(CCCl)C(=O)NC1CCCCC1", "activity change, negative = cytotoxicity": 15.9},
      {"smiles": "Nc1[nH]c(=O)ncc1F", "activity change, negative = cytotoxicity": 14.6},
      {"smiles": "COc1ccc(C(=O)CC(=O)c2ccc(C(C)(C)C)cc2)cc1", "outcome": "inactive"},
      {"smiles": "Cc1cccc(N(C)C(=S)Oc2ccc3ccccc3c2)c1", "activity change, negative = cytotoxicity": 14.2}
    ]},
    {"experiment": "qHTS of pediatric cancer cell lines to identify multiple opportunities for drug repurposing: Confirmatory screen for SK-N-MC cells (AID 1347111);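 further: cells exposed to compound for 48 h before the readout; nearly all actives have a fitted effect of over 70% in size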;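 on activity change, negative = cytotoxic: plate controls were DMSO for no effect and bortezomib for full effect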", "conditions": "SK-N-MC cell viability; series mostly up to 45.9 µM; activity change, negative = cytotoxic: at the top concentration", "method_in_brief": "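SK-N-MC cells at 500-1,000 cells/well in growth media were pre-incubated 5 h, then exposed to compounds at 11-point dilutions for 48 h at 37 degrees C, 5% CO2. Viability was read as CellTiter-Glo luminescence.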", "units": {"activity change, negative = cytotoxic": "%"}, "values": [
      {"smiles": "COc1ccc(-c2ccc3cc(C(=O)O)ccc3c2)cc1C12CC3CC(CC(C3)C1)C2", "Potency": "2610 nM (active)"},
      {"smiles": "CC(C)NCC(O)c1ccc(NS(C)(=O)=O)cc1", "note": "(stereo not given)", "activity change, negative = cytotoxic": -0.525},
      {"smiles": "COC(=O)Nc1nc2ccc(Sc3ccccc3)cc2[nH]1", "Potency": "1040 nM (active)"},
      {"smiles": "COc1cc2c(Nc3ccc(Br)cc3F)ncnc2cc1OCC1CCN(C)CC1", "activity change, negative = cytotoxic": 5.65},
      {"smiles": "CCCCOc1ccc(CC(=O)NO)cc1", "activity change, negative = cytotoxic": -8.25},
      {"smiles": "CC(C)(C)C(=O)OCOP(=O)(COCCn1cnc2c(N)ncnc21)OCOC(=O)C(C)(C)C", "Potency": "329 nM (active)"},
      {"smiles": "CC(C)(C#N)c1cc(Cn2cncn2)cc(C(C)(C)C#N)c1", "activity change, negative = cytotoxic": -1.44},
      {"smiles": "COc1cc([C@@H]2c3cc4c(cc3[C@H](O)[C@H]3COC(=O)[C@H]23)OCO4)cc(OC)c1OC", "Potency": "32.9 nM (active)"},
      {"smiles": "Nc1nc(F)nc2c1ncn2[C@@H]1O[C@H](CO)[C@@H](O)[C@@H]1O", "Potency": "465 nM (active)"},
      {"smiles": "Nc1nc(N)nc(-c2cc(Cl)ccc2Cl)n1", "Potency": "1170 nM (active)"},
      {"smiles": "NC(=O)c1cccnc1", "Potency": "14700 nM (active)"},
      {"smiles": "COC(=O)Nc1nc2ccc(S(=O)c3ccccc3)cc2[nH]1", "note": "(stereo not given)", "Potency": "1470 nM (active)"},
      {"smiles": "CCOC(=O)[C@H](CCc1ccccc1)N[C@H]1CS[C@H](c2cccs2)CN(CC(=O)O)C1=O", "Potency": "9270 nM (active)"},
      {"smiles": "CC(C)C[C@H](NC(=O)[C@H](CCc1ccccc1)NC(=O)CN1CCOCC1)C(=O)N[C@@H](Cc1ccccc1)C(=O)N[C@@H](CC(C)C)C(=O)[C@@]1(C)CO1", "Potency": "8.3 nM (active)"},
      {"smiles": "COc1nc(N)nc2c1ncn2[C@@H]1O[C@H](CO)[C@@H](O)[C@@H]1O", "Potency": "2930 nM (active)"},
      {"smiles": "CC(C(=O)O)c1ccc2c(c1)CC(=O)c1ccccc1S2", "note": "(stereo not given)", "activity change, negative = cytotoxic": -18.5},
      {"smiles": "C[C@@H]1C[C@H]2[C@@H]3CCC4=CC(=O)C=C[C@]4(C)[C@@]3(Cl)[C@@H](O)C[C@]2(C)[C@@]1(OC(=O)c1ccco1)C(=O)CCl", "Potency": "827 nM (active)"},
      {"smiles": "O=NN(CCCl)C(=O)NC1CCCCC1", "activity change, negative = cytotoxic": -27.9},
      {"smiles": "Nc1[nH]c(=O)ncc1F", "activity change, negative = cytotoxic": 4.48},
      {"smiles": "COc1ccc(C(=O)CC(=O)c2ccc(C(C)(C)C)cc2)cc1", "Potency": "26100 nM (active)"}
    ]},
    {"experiment": "qHTS of pediatric cancer cell lines to identify multiple opportunities for drug repurposing: Confirmatory screen for BT-12 cells (AID 1347112); further: nearly all actives have a fitted effect of over 55% in size; on activity change, negative = cytotoxic: on the % scale 0 is the no-effect control and ±100 the full control effect", "conditions": "BT-12 rhabdoid tumor cells, viability; series mostly up to 45.9 µM; activity change, negative = cytotoxic: at the top concentration", "method_in_brief": "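Viability after 48 h compound treatment at 37C, 500-1,000 cells/well, read as ATP luminescence with CellTiter-Glo. Primary screens used 11-point (MIPE, 0.78 nM-46 µM) or 8-point (NPC, 0.59 nM-46 µM) final concentrations; follow-up screens used 11-point dilutions.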", "units": {"activity change, negative = cytotoxic": "%"}, "values": [
      {"smiles": "COc1ccc(-c2ccc3cc(C(=O)O)ccc3c2)cc1C12CC3CC(CC(C3)C1)C2", "activity change, negative = cytotoxic": -4.09},
      {"smiles": "CC(C)NCC(O)c1ccc(NS(C)(=O)=O)cc1", "note": "(stereo not given)", "activity change, negative = cytotoxic": 6.5},
      {"smiles": "COc1cc2c(Nc3ccc(Br)cc3F)ncnc2cc1OCC1CCN(C)CC1", "activity change, negative = cytotoxic": -3.22},
      {"smiles": "CCCCOc1ccc(CC(=O)NO)cc1", "activity change, negative = cytotoxic": -2.71},
      {"smiles": "CC(C)(C)C(=O)OCOP(=O)(COCCn1cnc2c(N)ncnc21)OCOC(=O)C(C)(C)C", "Potency": "16500 nM (active)"},
      {"smiles": "CC(C)(C#N)c1cc(Cn2cncn2)cc(C(C)(C)C#N)c1", "activity change, negative = cytotoxic": 14.5},
      {"smiles": "COc1cc([C@@H]2c3cc4c(cc3[C@H](O)[C@H]3COC(=O)[C@H]23)OCO4)cc(OC)c1OC", "Potency": "52.2 nM (active)"},
      {"smiles": "CCOC(=O)c1ccc(C#Cc2ccc3c(c2)C(C)(C)CCS3)nc1", "activity change, negative = cytotoxic": 11.9},
      {"smiles": "Nc1nc(N)nc(-c2cc(Cl)ccc2Cl)n1", "activity change, negative = cytotoxic": -3.54},
      {"smiles": "CCOC(=O)[C@H](CCc1ccccc1)N[C@H]1CS[C@H](c2cccs2)CN(CC(=O)O)C1=O", "activity change, negative = cytotoxic": -9.87},
      {"smiles": "CC(C)C[C@H](NC(=O)[C@H](CCc1ccccc1)NC(=O)CN1CCOCC1)C(=O)N[C@@H](Cc1ccccc1)C(=O)N[C@@H](CC(C)C)C(=O)[C@@]1(C)CO1", "Potency": "165 nM (active)"},
      {"smiles": "C[C@@H]1C[C@H]2[C@@H]3CCC4=CC(=O)C=C[C@]4(C)[C@@]3(Cl)[C@@H](O)C[C@]2(C)[C@@]1(OC(=O)c1ccco1)C(=O)CCl", "Potency": "5850 nM (active)"},
      {"smiles": "O=NN(CCCl)C(=O)NC1CCCCC1", "activity change, negative = cytotoxic": 15.5},
      {"smiles": "Nc1[nH]c(=O)ncc1F", "activity change, negative = cytotoxic": 1.16},
      {"smiles": "COc1ccc(C(=O)CC(=O)c2ccc(C(C)(C)C)cc2)cc1", "activity change, negative = cytotoxic": -7.35}
    ]}
  ]
}
